The text below walks through data of PubChem BioAssay (EPA / NIEHS).

Values joined by “and” are separate entries in the source; they are usually repeats but may differ in a detail not shown here. Equal entries are not always repeated. Some compounds were tested as several samples or in several runs, with calls that do not always agree. Active and inactive are the calls of the source. How the source made its calls: active means hit-call score of the fitted dose curve at least 0.9, where 1 is the maximum; inactive means score below 0.9.

The experiment is described as follows: CCTE_Mundy_HCI_Cortical_Synap_Neur_Matur_NeuriteCount: CCTE's Synaptogenesis and Neurite Maturation Assay in rat cortical cells for Neurite Count, Mundy Lab (AID 2284222). How it is done: CCTE_Mundy_HCI_Cortical_Synap&Neurite_Matur is a multiplexed, cell-based-readout assay that uses rat primary cortical cells with measurements taken at 288.33 hours after chemical dosing in a microplate: 96-well plate.CCTE_Mundy_HCI_Cortical_Synap_Neur_Matur_NeuriteCount is one of eight components of the CCTE_Mundy_HCI_Cortical_Synap&Neurite_Matur assay. It measures synaptogenesis and neurite maturation related to number of neurites using High Content Imaging of fluorescently labelled markers.[…] Using a type of morphology reporter, loss -of-signal activity can be used to understand developmental effects.
Cells are plated onto 96 well plates and allowed 2 hr for attachment to the substrate. At days in vitro (DIV) 5, Cytosine Arabinoside (AraC) is added to arrest glial cell growth. Chemicals are dosed and a media change is performed at DIV 7 of differentiation and is continued through DIV 12 when the experiment is terminated. Cells are fixed with […] and Hoechst Dye. Cells are stained using Millipore Mouse anti-MAP2MAB3418 (1:800) and Millipore Rabbit anti-Synaptophysinsc-1750 (1:250) primary antibodies and Alexa Fluor-488 goat anti-mouse and AlexaFluor-546 goat anti-rabbit secondary antibodies to label neuronal cell nuclei, synapses and neurites. A Cellomics ArrayScan VTi HCS Reader is used for automated image acquisition and analysis of neurite outgrowth.
Broadly, the AC50 is the concentration at which the activity in the assay is half-maximal. As for `CCCCSP(=O)(SCCCC)SCCCC`, the call was inactive and the half-maximal activity concentration (AC50) was 16.1 µM (active). For the compound `CCOP(=S)(Oc1cnc(C(C)(C)C)nc1)OC(C)C` (stereo unspecified), the result was inactive and the AC50 is 18.6 µM (active). Turning to `CC[C@H](C)[C@H]1O[C@]2(C=C[C@@H]1C)C[C@@H]1C[C@@H](C/C=C(\C)[C@@H](O[C@H]3C[C@H](OC)[C@@H](O[C@H]4C[C@H](OC)[C@@H](NC)[C@H](C)O4)[C@H](C)O3)[C@@H](C)/C=C/C=C3\CO[C@@H]4[C@H](O)C(C)=C[C@@H](C(=O)O1)[C@]34O)O2`, the AC50 was 657 nM (active) and 1.79 µM (active). Consider `COP(=O)(OC)OC(Br)C(Cl)(Cl)Br` (stereo unspecified), for which the AC50 is 50 µM (active) and the compound was classed as inactive.

Regarding `CCOP(=S)(OCC)OC(Cl)C(Cl)(Cl)Cl` (stereo unspecified), the call was inactive and the AC50 is 12.8 µM (active).

Take `CCOP(=O)(NC(C)C)Oc1ccc(SC)c(C)c1` (stereo unspecified): the compound was classed as inactive. For `CCOP(=S)(OCC)Oc1ccc2c(C)c(Cl)c(=O)oc2c1`, the result was inactive. The same measure, in the same setting: then `CC(C)N(C(=O)SCC(Cl)=C(Cl)Cl)C(C)C`, with “inactive”. Still for that read-out and setting: in the case of `CSC1=N[C@@](C)(c2ccccc2)C(=O)N1Nc1ccccc1` it was “inactive”. Consider `O=[N+]([O-])c1cc(C(F)(F)F)c(Cl)c([N+](=O)[O-])c1Nc1ncc(C(F)(F)F)cc1Cl`, for which the AC50 is 0.962 µM (active). As for `CCOP(=S)(OCC)Oc1ccc([N+](=O)[O-])cc1`, the result was inactive. On the same count and under the same terms, in the case of `CCOP(=O)(SC(C)CC)N1CCSC1=O` (stereo unspecified) it was “inactive”; in that of `COP(=O)(NC(C)=O)SC` (stereo unspecified), “inactive”. On the same count and under the same terms, in the case of `CC(=NC#N)N(C)Cc1ccc(Cl)nc1` it was “inactive”. Same read-out and setting: in the case of `C[N+]1(C)CCCCC1` it was “inactive”. As to `CN(C)[C@@H]1C(=O)C(C(N)=O)=C(O)[C@@]2(O)C(=O)C3=C(O)c4c(O)cccc4[C@@](C)(O)[C@H]3[C@H](O)[C@@H]12`, the AC50 was 72.5 µM (active).

For the compound `CC1=NNC(=O)N(/N=C/c2cccnc2)C1`, the call was inactive.

`CCCSP(=O)(OCC)SCCC`: the outcome was inactive.

As to `CN1COCN(Cc2cnc(Cl)s2)C1=N[N+](=O)[O-]`, the result was inactive. Same read-out and setting: then `CCOC(=O)CC(SP(=O)(OC)OC)C(=O)OCC` (stereo unspecified), with “inactive”. On the same count and under the same terms, then `CCOP(=S)(OCC)SCCSCC`, with “inactive”.

Regarding `CCOP(=S)(OCC)Oc1cc(C)nc(C(C)C)n1`, the call was inactive. On the same count and under the same terms, in the case of `CCOP(=O)(OCC)Oc1cc(C)nc(C(C)C)n1` it was “inactive”; in that of `COP(=O)(OC)C(O)C(Cl)(Cl)Cl` (stereo unspecified), “inactive”; in that of `S=C1NCCN1`, “inactive”.

`CCCSP(=O)(OCC)Oc1ccc(Br)cc1Cl` (stereo unspecified): the compound was called inactive. In the case of `CON=C(C(=O)OC)c1ccccc1CON=C(C)c1cccc(C(F)(F)F)c1`, the AC50 was 1.24 µM (active).
